Records with an inconclusive call do not appear. Activity calls are given as the source filed them. The call rests on the fitted dose curve; in most records, active means well fitted curve in the direction sought with a large enough effect; inconclusive means small, poorly fitted or top-dose-only effect, or another doubt; inactive means no such curve, though single readings can be large; an effect the other way counts as inactive or inconclusive.
Columns and labels:
[1] = P-glycoprotein substrates identified in KB-8-5-11 adenocarcinoma cell line, qHTS therapeutic library screen (AID 1346987); further: nearly all actives have a fitted effect of over 65% in size; further: potency means the concentration at half of the fitted maximal effect
In short: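 Human cervical adenocarcinoma KB-8-5-11 cells, selected in colchicine to over-express P-gp and assayed without it, were exposed for 72 h to titrated compounds. An ATP-based luminescent viability signal gave AC50.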

[2] = tested on: Zika virus NS2B-NS3 protease (linked construct); experiment: Primary screen NINDS Rhodamine qHTS for Zika virus inhibitors (AID 1347160); further: nearly all actives have a fitted effect of over 55% in size
In short: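 Single-chain NS2B-NS3 protease, 25 nM, pH 8.0; compounds preincubated 15 min. Activity: Rhodamine110 release from 1.5 microM substrate over 15 min, room temperature, data fitted to 4-parameter Hill.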

[3] = Primary qHTS for inhibitors of nuclear receptor binding SET domain protein 2 (NSD2) in an isogenic RCH-ACV NSD2 p.E1099K mutant (9B) (AID 1645876); further: nearly all actives have a fitted effect of over 70% in size; further: potency means the concentration at half of the fitted maximal effect
[4] = target: Luciferin 4-monooxygenase (Photinus pyralis) (UniProt P08659); experiment: Primary firefly luciferase (FLuc) qHTS assay for identification of artifact compounds. (AID 1845220); conditions: outcome: dose series up to 54.1 µM unless noted;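 further: plate controls were DMSO vehicle for no effect and no enzyme for full effect; nearly all actives have a fitted effect of over 60% in size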
In short: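 In this counter-screen for luciferase artifacts, test compounds met substrate (10 uM each luciferin and ATP) before 10 nM enzyme started the reaction. Light output was measured 5 min later.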

[5] = tested on: Nanoluciferase (engineered Oplophorus gracilirostris luciferase); experiment: Primary Nanoluciferase (NLuc) qHTS assay for identification of artifact compounds. (AID 1845222);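 further: NLuc secreted into diluted conditioned medium of S16 cells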
In short: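 Using secreted nanoluciferase in S16 culture medium (0.22 um filtered, 1:55 dilution), compounds were preincubated 15 min at RT. Signal was generated with Nano-Glo reagent (1:100) over 5 min.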

[6] = Primary redox qHTS assay for identification of artifact compounds. (AID 1845223);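 further: 0% = DMSO and 100% = reference compound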
In short: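 Redox-cycling detection via DTT (250 uM final) oxidation coupled to Amplex Red (25 uM)/HRP (250 mU/mL) in HBSS. 15 min preincubation plus 30 min after DTT, room temperature. Ex/Em 525/598 nm; 4-parameter Hill fit against DMSO and 10 uM DA3003.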

CRL-7250 = normal cell line; experiment: Cytotoxic Profiling of Annotated Libraries Using Quantitative High-Throughput Screening (AID 1296008); conditions: Five cell lines viability, CellTiter-Glo ATP luminescence, 48-72 h; max response: stronger effect = lower value; further: nearly all actives have a fitted effect of over 60% in size; further: potency means the concentration at half of the fitted maximal effect; on max response: on the % scale 0 is the no-effect control and ±100 the full control effect
In short: (§1)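 Compounds were pin-transferred onto cells and incubated 48 or 72 hr at 37 degree Celsius, 95% humidity. CellTiter-Glo was added, plates sat 10 min at room temperature, then ATP-coupled luminescence was imaged as the viability read-out.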

HEK293 = experiment: as above; conditions: Five cell lines viability, CellTiter-Glo ATP luminescence, 48-72 h; max response: stronger effect = lower value
In short: as §1

HaCat = experiment: as above; conditions: Five cell lines viability, CellTiter-Glo ATP luminescence, 48-72 h; max response: stronger effect = lower value
In short: as §1

C33A = experiment: Primary qHTS to identify gynecologic anti-cancer compounds using libraries of approved drugs and bioactive compounds (AID 1345084); conditions: Gynecologic cancer cell panel viability, ATPlite luminescence, 48 h; series mostly up to 57.5 µM; further: nearly all actives have a fitted effect of over 55% in size; further: potency means the concentration at half of the fitted maximal effect
In short: (§2)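 Cells, 1,000 per well, were allowed to settle for 16 h at 37 C before compound addition. Five concentrations were tested for 48 h, and viability was read by ATPlite luminescence after 15 min at room temperature.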

CASKI = experiment: as above; conditions: Gynecologic cancer cell panel viability, ATPlite luminescence, 48 h; series mostly up to 57.5 µM
In short: as §2

Es-2 = experiment: as above; conditions: Gynecologic cancer cell panel viability, ATPlite luminescence, 48 h; series mostly up to 57.5 µM
In short: as §2

Hek293T = experiment: as above; conditions: Gynecologic cancer cell panel viability, ATPlite luminescence, 48 h, control line for the selectivity index; series mostly up to 57.5 µM
In short: as §2

OV90 = experiment: as above; conditions: Gynecologic cancer cell panel viability, ATPlite luminescence, 48 h; series mostly up to 57.5 µM
In short: as §2

PA-1 = experiment: as above; conditions: Gynecologic cancer cell panel viability, ATPlite luminescence, 48 h; series mostly up to 57.5 µM
In short: as §2

Tov-21-G = experiment: as above; conditions: Gynecologic cancer cell panel viability, ATPlite luminescence, 48 h; series mostly up to 57.5 µM
In short: as §2

Tov112D = experiment: as above; conditions: Gynecologic cancer cell panel viability, ATPlite luminescence, 48 h; series mostly up to 57.5 µM
In short: as §2

[7] = target: Calcium and integrin-binding protein 1 (Homo sapiens) (UniProt Q99828); experiment: Primary qHTS for Identification of Calcium Integrin Binding Protein 1 (CIB1) Competitor (AID 1508620);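 further: GST tagged CIB1 binding a fluorescein labelled alphaIIb integrin peptide tracer; top concentration of the series differs between compounds; on the % scale 0 is the no-effect control and ±100 the full control effect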
In short: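 Fluorescence polarization competition: CIB1-GST (1 uM final) preincubated with compound 15 min at room temperature, then FITC-labeled alphaIIb peptide (100 nM final) added for another 15 min. Polarization read at Ex 480/Em 540.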

[8] = target: Phospholipid hydroperoxide glutathione peroxidase GPX4 (Homo sapiens) (UniProt P36969); experiment: Primary qHTS Assay for Inhibitors of Recombinant Selenoprotein Glutathione Peroxidase 4 (GPX4) (AID 1845192); further: on the % scale 0 is the no-effect control and ±100 the full control effect; nearly all actives have a fitted effect of over 65% in size
In short: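 qHTS, GR-coupled: GPX4 200 nM + cpd 30 min RT → GSH 1 mM, NADPH 0.5 mM, GR 100 nM → CHP 0.5 mM start; fluor 340/450 at t0 and t15 min; no-enzyme wells as control.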

NIH3T3 = experiment: Cytotoxic Profiling of Annotated Libraries Using Quantitative High-Throughput Screening (AID 1296008); conditions: Five cell lines viability, CellTiter-Glo ATP luminescence, 48-72 h; max response: stronger effect = lower value; further: nearly all actives have a fitted effect of over 60% in size; further: potency means the concentration at half of the fitted maximal effect; on max response: on the % scale 0 is the no-effect control and ±100 the full control effect
In short: as §1

Chain of Phospholipid hydroperoxide glutathione peroxidase GPX4 (Homo sapiens) (P36969 whole entry, looked up): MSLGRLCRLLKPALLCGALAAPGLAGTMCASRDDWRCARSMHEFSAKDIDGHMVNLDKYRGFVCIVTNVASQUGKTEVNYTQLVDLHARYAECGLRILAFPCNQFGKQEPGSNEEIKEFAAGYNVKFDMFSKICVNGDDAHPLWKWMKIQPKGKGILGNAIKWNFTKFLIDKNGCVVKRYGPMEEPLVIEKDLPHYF
Chain of Calcium and integrin-binding protein 1 (Homo sapiens) (Q99828 whole entry, looked up): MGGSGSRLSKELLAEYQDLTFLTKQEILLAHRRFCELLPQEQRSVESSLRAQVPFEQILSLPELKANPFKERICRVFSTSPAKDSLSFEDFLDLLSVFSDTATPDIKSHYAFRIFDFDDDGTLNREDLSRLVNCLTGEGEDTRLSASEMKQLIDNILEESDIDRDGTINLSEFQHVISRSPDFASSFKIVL

CC[C@H]1C2CC3[C@@H]4N(C)c5ccccc5[C@]45C[C@@H]([C@H]2[C@H]5O)N3[C@@H]1O
inactive: Potency [1] | Potency [2] | Potency [3] | outcome [4] | Potency [5] | Potency [6] | max response (CRL-7250) -2.01% | max response (HEK293) 0.828% | max response (HaCat) 4.96% | Potency (C33A) | Potency (CASKI) | Potency (Es-2) | Potency (Hek293T) | Potency (OV90) | Potency (PA-1) | Potency (Tov-21-G) | Potency (Tov112D)

CC[C@H]1C[C@@H]2CC[C@@H](O2)[C@@H](C)C(=O)O[C@H](CC)C[C@H]2CC[C@H](O2)[C@H](C)C(=O)O[C@@H](C)C[C@@H]2CC[C@@H](O2)[C@@H](C)C(=O)O[C@H](CC)C[C@H]2CC[C@H](O2)[C@H](C)C(=O)O1
active: Potency [1] 0.968 µM | Potency [3] 0.0108 µM | Potency (CRL-7250) 0.385 µM | Potency (HEK293) 0.0217 µM | Potency (HaCat) 0.0685 µM | Potency (NIH3T3) 0.0385 µM | Potency (C33A) 0.224 µM | Potency (CASKI) 0.447 µM | Potency (Es-2) 0.501 µM | Potency (Hek293T) 0.355 µM | Potency (OV90) 0.0891 µM | Potency (PA-1) 0.178 µM
inactive: Potency [2] | Potency [7] | Potency [8] | outcome [4] | Potency [5] | Potency [6]

COC1CC(O[C@H]2CC[C@]3(C)C4CC[C@]5(C)[C@@H](C6=CC(=O)OC6)[C@@H](OC(C)=O)C[C@]5(O)C4CC[C@@H]3C2)OC(C)C1O[C@@H]1O[C@H](CO)[C@@H](O)[C@H](O)[C@H]1O (stereo partly drawn)
active: Potency [1] 0.544 µM | Potency [3] 0.383 µM | Potency (CRL-7250) 0.385 µM | Potency (HEK293) 0.485 µM | Potency (HaCat) 1.72 µM | Potency (C33A) 0.631 µM | Potency (CASKI) 3.16 µM | Potency (Es-2) 0.794 µM | Potency (Hek293T) 1.41 µM | Potency (OV90) 3.16 µM | Potency (PA-1) 1.12 µM | Potency (Tov-21-G) 0.562 µM | Potency (Tov112D) 0.355 µM
inactive: Potency [7] | Potency [8] | outcome [4] | Potency [5] | max response (NIH3T3) 4.46%

C[N@@+]1(CC2CC2)CC[C@]23c4c5ccc(O)c4O[C@H]2C(=O)CC[C@@]3(O)[C@H]1C5
inactive: Potency [1] | Potency [2] | Potency [7] | Potency [3] | Potency [8] | outcome [4] | Potency [5] | Potency [6] | max response (CRL-7250) 2.78% | max response (HEK293) 0.678% | max response (HaCat) -19.5% | max response (NIH3T3) 2.77% | Potency (C33A) | Potency (CASKI) | Potency (Es-2) | Potency (Hek293T) | Potency (OV90) | Potency (PA-1) | Potency (Tov-21-G) | Potency (Tov112D)
